The results in this text go back to article PMC4336329 (PLoS ONE, 2015).

In all, about 310,000 compounds went through this assay and about 2,200 (0.71%) showed an effect of 50% or more. Effects have a minus sign here. The list comes from a sample in which strong results are over-represented; it also holds similar structures and randomly drawn compounds.

For this assay, the target named is human ether-à-go-go-related gene (hERG) potassium channel (human, UniProt Q12809). Briefly: primary screen, population patch clamp on CHO cells stably expressing hERG; higher = less effect of the substance.
Sequence of human ether-à-go-go-related gene (hERG) potassium channel (Q12809 whole entry, looked up): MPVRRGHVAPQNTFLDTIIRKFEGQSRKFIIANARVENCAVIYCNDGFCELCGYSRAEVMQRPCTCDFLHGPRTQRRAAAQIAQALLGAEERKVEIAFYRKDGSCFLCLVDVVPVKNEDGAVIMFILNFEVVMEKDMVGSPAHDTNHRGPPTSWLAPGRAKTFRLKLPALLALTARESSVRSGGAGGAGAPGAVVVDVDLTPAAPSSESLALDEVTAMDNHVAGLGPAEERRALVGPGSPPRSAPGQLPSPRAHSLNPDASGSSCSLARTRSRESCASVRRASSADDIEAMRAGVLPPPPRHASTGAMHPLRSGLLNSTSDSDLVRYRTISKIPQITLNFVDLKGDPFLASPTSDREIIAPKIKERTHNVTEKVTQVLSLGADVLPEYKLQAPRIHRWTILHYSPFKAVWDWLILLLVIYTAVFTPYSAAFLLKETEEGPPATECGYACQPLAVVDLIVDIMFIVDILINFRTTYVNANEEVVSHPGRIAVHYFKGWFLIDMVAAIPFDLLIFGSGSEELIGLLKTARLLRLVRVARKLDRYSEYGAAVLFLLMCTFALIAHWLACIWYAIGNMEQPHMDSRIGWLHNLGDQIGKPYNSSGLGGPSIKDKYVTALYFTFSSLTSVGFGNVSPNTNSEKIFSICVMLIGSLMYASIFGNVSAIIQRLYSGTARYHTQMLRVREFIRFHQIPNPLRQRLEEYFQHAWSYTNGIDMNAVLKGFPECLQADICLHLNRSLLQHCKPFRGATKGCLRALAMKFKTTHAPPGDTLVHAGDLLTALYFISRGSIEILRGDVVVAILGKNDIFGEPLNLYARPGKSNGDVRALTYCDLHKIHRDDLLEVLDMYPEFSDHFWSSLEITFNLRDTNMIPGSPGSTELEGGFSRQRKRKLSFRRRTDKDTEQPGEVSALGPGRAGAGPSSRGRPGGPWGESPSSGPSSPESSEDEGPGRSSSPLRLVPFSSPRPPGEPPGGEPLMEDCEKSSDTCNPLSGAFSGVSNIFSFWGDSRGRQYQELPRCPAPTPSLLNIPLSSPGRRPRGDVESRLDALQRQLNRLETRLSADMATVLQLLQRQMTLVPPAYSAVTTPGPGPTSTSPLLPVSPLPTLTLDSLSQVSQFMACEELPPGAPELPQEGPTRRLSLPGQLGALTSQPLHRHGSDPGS
As to `CCOC(=O)c1oc2cc(OCC(N)=O)ccc2c(=O)c1-c1ccc(OC)c(OC)c1`, the “hERG current change (%, negative = inhibition) at 1uM” value is 15.2%.
The figure for `O=C(Nc1c(C(=O)N2CCC(N3CCCCC3)CC2)oc2ccccc12)c1c(F)cccc1F` is -5.22%.
With `CC(C)COC(=O)NC1c2ccccc2Oc2ccccc21`, the “hERG current change (%, negative = inhibition) at 1uM” value was determined as -2.38%.
For `CNS(=O)(=O)c1cccc(C(=O)OCC(=O)c2cc3ccccc3o2)c1`, the “hERG current change (%, negative = inhibition) at 1uM” value was 21%.
Then `COc1ccc(CNC(=O)c2ccccc2C(=O)O)cc1`, with 0.458%.
The figure for `Cc1ccc2c(CN3CCC(C)CC3)cc(=O)oc2c1` is -1.03%; for `C/C(=N\NC(=O)C(O)(c1ccccc1)c1ccccc1)c1ccc(NC(=O)CCCC(=O)O)cc1` it is 11.3%; for `COc1ccc(S(=O)(=O)N2CCN(C(=O)CN3C(=O)NC(C)(C)C3=O)CC2)cc1` it is 14%.
The figure for `CCOC(=O)C1=C(CSc2nc(-c3ccccc3)ccc2C#N)OC(N)=C(C#N)C1c1cccnc1` (stereo not drawn) is -6.76%; for `CC(=O)Nc1ccc(S(=O)(=O)Nc2ccc(-c3ccc4nnc(C)n4n3)cc2)cc1` it is -3.52%; for `Cc1ccc(C#N)c(SCc2cccc(Br)c2)n1` it is 17.2%.
Consider `CCOC(=O)Cn1c2c(c(=N)c3c1CCC3)CCCC2.Cl`, for which the “hERG current change (%, negative = inhibition) at 1uM” value was found to be 12.8%.
The figure for `CN1/C(=C\C=C\C2=[N+](C)c3ccc4ccccc4c3C2(C)C)C(C)(C)c2ccccc21.[O-][Cl+3]([O-])([O-])[O-]` is -43.6%; for `O=C(OCc1nnc(-c2ccccc2)o1)c1cn(-c2ccccc2)nc1-c1ccccc1` it is -1.95%; for `Cc1ccc(NC(=O)/C(=C/c2cccs2)NC(=O)c2ccco2)cc1` it is 17%.
As for `CN(CC(=O)NCc1ccc(F)cc1)Cc1ccc(Br)cc1`, the “hERG current change (%, negative = inhibition) at 1uM” value worked out at 2.94%.
Turning to `Cc1[nH]c2ccc(Br)cc2c(=S)c1C/C=C/Cl`, the “hERG current change (%, negative = inhibition) at 1uM” value is given as 5.3%.
As to `Cc1ccc(C(=O)N/C(=C\c2cccc([N+](=O)[O-])c2)C(=O)NCc2ccncc2)cc1`, the “hERG current change (%, negative = inhibition) at 1uM” value is listed as -65.3%.
As for `CSc1ccc(C(=O)C2CCCN(Cc3cccnc3)C2)cc1` (stereo not drawn), the “hERG current change (%, negative = inhibition) at 1uM” value came to -4.37%.
Then `Cc1occc1C(=O)N/N=C/c1ccc(N(C)C)cc1`, with 15.7%; and `Cc1ccc(C(=O)N/C(=C\c2ccc(-c3cccc([N+](=O)[O-])c3)o2)C(=O)NCCCN2CCOCC2)cc1`, with -74.7%; and `CCOC(=O)C(CC)Sc1nc2c(c(=O)[nH]c(=O)n2C)n1CCc1ccccc1` (stereo not drawn), with -30.9%.
Regarding `c1ccc2c(c1)nnn2Cc1nnc2sc(-c3ccc4c(c3)OCCO4)nn12`, the “hERG current change (%, negative = inhibition) at 1uM” value is 9.84%.
Then `O=C(NCCCN1CCc2ccccc2C1)Nc1ccc(Cl)cc1`, with -44.5%; and `O=C(Nc1ccccc1)N(C1=NCCCCS1)c1cccc2ccccc12`, with 5.62%.
For `O=C(NCCCn1ccnc1)/C(=C\c1ccco1)NC(=O)c1ccco1`, the “hERG current change (%, negative = inhibition) at 1uM” value worked out at -10.8%.
For `O=C(c1ccc2c(c1)OCCO2)C1CCN(C(=O)c2ccc(F)cc2)CC1`, the “hERG current change (%, negative = inhibition) at 1uM” value worked out at 4.28%.
The figure for `Cc1ccc(CN2CCN(Cc3cccn3-c3ccc(Cl)cn3)CC2CCO)o1` (stereo not drawn) is 0.259%; for `CS(=O)(=O)N1CCc2cc(-c3csc(NC(=O)Cc4cccs4)n3)ccc21` it is -5%; for `O=[N+]([O-])c1ccc(C(O)CN2CCN(C/C=C/c3ccccc3)CC2)cc1` (stereo not drawn) it is -85.5%.
Then `O=C(Nc1ccnn1C1CCN(Cc2ccccc2OC(F)F)CC1)c1cccnc1`, with 2.05%; and `O=C(Nc1ccccc1N1CCN(C(=O)c2ccc(Cl)cc2)CC1)c1cccc([N+](=O)[O-])c1`, with -65.2%; and `CN1CCN(NC(=O)c2ccccc2F)CC1`, with 11.7%.
The figure for `Cc1ccccc1NC(=O)CSC(N)=O` is 24%.
Consider `O=C(CN1CCN(C(C(=O)Nc2ccc(Cl)cc2C(F)(F)F)c2ccccc2)CC1)NC1CC1` (stereo not drawn), for which the “hERG current change (%, negative = inhibition) at 1uM” value is on record as -50.1%.
Consider `CC1(c2ccc(OC(F)F)cc2)NC(=O)N(CC(=O)Nc2ccccc2)C1=O` (stereo not drawn), for which the “hERG current change (%, negative = inhibition) at 1uM” value is on record as -26.2%.
Then `CC1CCC(C(C)C)C(OC(=O)Cn2c(-c3ccccc3)[n+](C)c3ccccc32)C1.[Cl-]` (stereo not drawn), with -42.1%; and `CC12CN3CC(C)(CN(C1)C3c1ccccc1)C2O` (stereo not drawn), with 9.98%; and `O=C(c1ccco1)N1CCN(C(=O)C2CC(=O)N(c3ccc(Cl)cc3)C2)CC1` (stereo not drawn), with -80.2%.
The figure for `O=C1CC(N2CCN(C/C=C/c3ccccc3)CC2)C(=O)N1Cc1ccc(N2CCCC2=O)cc1` (stereo not drawn) is -13%.
Then `O=C(N=C1SCC(=O)N1c1ccccc1)c1ccco1`, with -1.23%; and `CCOc1ccc(NC(=O)CN2CCN(CC(=O)Nc3ccc(OC)cc3OC)CC2)cc1`, with -58.2%.
Take `COc1ccc(-c2[nH]ncc2CN2CCCC(C(=O)c3cccc(OC)c3)C2)cc1` (stereo not drawn): the “hERG current change (%, negative = inhibition) at 1uM” value is -29.5%.
The figure for `CCOc1cc(N2CCOCC2)c(OCC)cc1NC(=O)Cn1nc(C)c([N+](=O)[O-])c1C` is 6.15%.
In the case of `COc1ccc(C2c3ccc(O)cc3Oc3ncn(Cc4ccco4)c(=N)c32)cc1` (stereo not drawn), the “hERG current change (%, negative = inhibition) at 1uM” value is reported as -43.5%.
Turning to `CCC1CCCCN1CC(=O)c1ccc(OC(F)F)cc1` (stereo not drawn), the “hERG current change (%, negative = inhibition) at 1uM” value is given as -80.2%.
Then `O=C(c1ccc(Cl)cc1)C1CCCN(Cc2ccc3ncccc3c2)C1` (stereo not drawn), with -2.91%.
`CCC(=O)/C=C1\Sc2ccccc2N1CC`: the “hERG current change (%, negative = inhibition) at 1uM” value amounted to 4.38%.
As to `Cc1ccc(CN2CC(C(=O)Nc3ccc(F)c([N+](=O)[O-])c3)CC2=O)cc1` (stereo not drawn), the “hERG current change (%, negative = inhibition) at 1uM” value is -1.97%.
The figure for `O=C(c1cc(-c2ccc(Cl)cc2)n(-c2ccc(Cl)cc2)n1)N1CCOCC1` is -56.8%; for `COC(=O)C1=C(c2ccc(-c3ccccc3)c(F)c2)C[C@@H]2CC[C@H]1N2C(=O)NCCc1ccccc1` it is 15.4%; for `COc1ccc(CC2(CO)CCN(C(C)Cc3ccc(Cl)cc3)CC2)cc1` (stereo not drawn) it is -80%.
For `Cc1cc(N2C(=O)C(O)=C(C(=O)c3cc4ccccc4o3)C2c2ccc(Cl)cc2)no1` (stereo not drawn), the “hERG current change (%, negative = inhibition) at 1uM” value was 1.55%.
Take `COc1ccc(/C=C(/NC(=O)c2ccc([N+](=O)[O-])cc2)C(=O)NC(C)(C)C)cc1`: the “hERG current change (%, negative = inhibition) at 1uM” value is -10.7%.
Then `O=C(CN(C(=O)CNC(=O)c1cccs1)c1ccc2c(c1)OCCO2)NC1CCCC1`, with -3.99%; and `CCCn1c(=N)c(C(=O)NC2CCCC2)cc2c(=O)n3cccc(C)c3nc21`, with -84.1%.
With `Cc1ccc(-c2nn3c(C)nnc3s2)cc1NC(=O)COc1ccc(Cl)cc1`, the “hERG current change (%, negative = inhibition) at 1uM” value was -74.3%.
As for `CN(C(=O)CCN1C(=O)c2ccccc2C1=O)c1ccccc1`, the “hERG current change (%, negative = inhibition) at 1uM” value turned out to be 15.8%.
The figure for `CC(=O)c1cccc(NC(=O)C2CCCN(S(=O)(=O)c3ccccc3)C2)c1` (stereo not drawn) is 7.51%; for `Cc1cc(C)nc(SCc2ccc(C(=O)N/N=C/c3cccc(O)c3O)cc2)n1` it is 10.8%; for `O=C(N/N=C/c1cc(Br)cs1)c1ccc2c(c1)OCCO2` it is 9.48%.
Then `COCCNC(=O)CSc1nc2sccc2c(=O)n1-c1ccccc1`, with 16.6%; and `Cc1ccc(OCC(=O)N2CCC3(CC2)CC(=O)c2ccccc2O3)cc1`, with -49%.
On to `CCS(=O)(=O)NCc1cn2c(C)csc2n1`, for which the “hERG current change (%, negative = inhibition) at 1uM” value was 0.136%.
The figure for `CCOc1cccc(CNc2ccc(O)cc2)c1OCc1ccc(Cl)cc1Cl` is 10.8%; for `COc1ccc(-n2ncc3c2CC(C)(C)CC3NC(=O)CCn2cncn2)cc1` (stereo not drawn) it is -5.06%.
The figure for `N=c1c(C(=O)NCc2ccco2)cc2c(=O)n3ccccc3nc2n1Cc1ccc(Cl)cc1` is -55.7%; for `O=C(Nc1c(F)c(F)c(F)c(F)c1F)C1CCCCC1` it is 5.93%.
The figure for `CC(=O)c1ccc(S(=O)(=O)N2CCCC(N(C)CCc3ccccc3)C2)cc1` (stereo not drawn) is -78.7%.
